Reference: the supplement of paper PMC5662767
Counter-ions that a name gives are not always drawn.

Tested on: Drosophila S2 cl14 SmoIP sensor cells
Assay: normalized SmoIP GFP fluorescence (untreated unstimulated = 0%, untreated Hh-stimulated = 100%); higher = more Smo activation sensor fluorescence
Settings: compound concentration: 2 uM, 24 h
[1] = stimulation: Hh conditioned medium (+Hh)
[2] = stimulation: mock conditioned medium (-Hh)
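Also: flow cytometry read-out as median GFP intensity of gated cells, compounds added 30 min before Hh-conditioned or mock medium, mock-treated cells serving as unstimulated baseline.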

| Compound | normalized SmoIP GFP fluorescence [1] [%] | normalized SmoIP GFP fluorescence [2] [%] |
| --- | --- | --- |
| Cn1cc(-c2ccc3ncc(Cc4ccc5ncccc5c4)n3n2)cn1 | 123 | -6.97 |
| CCc1cccc(CC)c1NC(=O)N1Cc2[nH]nc(NC(=O)c3ccc(N4CCN(C)CC4)cc3)c2C1 | 121 | 3.18 |
| CCOC(=O)c1ccc(OC(=O)CCCCCNC(=N)N)cc1 [gabexate-mesylate] | 120 | -12.6 |
| CCCc1cc(C)[nH]c(=O)c1CNC(=O)c1cc(-c2ccc(N3CCN(C(C)C)CC3)nc2)cc2c1cnn2C(C)C | 116 | 5.7 |
| Cc1cc(C#N)cc(C)c1Oc1nc(Nc2ccc(C#N)cc2)nc(N)c1Br [etravirine-tmc125] | 93.3 | -0.264 |
| CN(C)CC/C=C1/c2ccccc2Sc2ccc(Cl)cc21 [Chlorprothixene] | 106 | -0.378 |
| CN1CCN(C(=O)c2cc3cc(Cl)ccc3[nH]2)CC1 | 101 | -2.71 |
| CCn1c(-c2nonc2N)nc2c(C#CC(C)(C)O)ncc(OC[C@H]3CCCNC3)c21 | 98.8 | -8.56 |
| CCNC(=O)[C@H]1O[C@@H](n2cnc3c(N)nc(NCCc4ccc(CCC(=O)O)cc4)nc32)[C@H](O)[C@@H]1O | 148 | -8.77 |
| Fc1ccc([C@@H]2CCNC[C@H]2COc2ccc3c(c2)OCO3)cc1 [paroxetine-hcl] | 103 | 0.588 |
| CC(=O)c1cc([N+](=O)[O-])c(Sc2cccc(Cl)c2Cl)s1 | 108 | -4.24 |
| COc1cc([C@@H]2c3cc4c(cc3[C@@H](O[C@@H]3O[C@@H]5CO[C@@H](C)O[C@H]5[C@H](O)[C@H]3O)[C@H]3COC(=O)[C@H]23)OCO4)cc(OC)c1OP(=O)(O)O [Etopophos] | 178 | 28.7 |
| CO[C@H]1C[C@@H]2CC[C@@H](C)[C@@](O)(O2)C(=O)C(=O)N2CCCC[C@H]2C(=O)O[C@H]([C@H](C)C[C@@H]2CC[C@@H](OP(C)(C)=O)[C@H](OC)C2)CC(=O)[C@H](C)/C=C(\C)[C@@H](O)[C@@H](OC)C(=O)[C@H](C)C[C@H](C)/C=C/C=C/C=C/1C [Deforolimus] | 23.8 | -8.56 |
| Cn1ncnc1[C@H]1c2n[nH]c(=O)c3cc(F)cc(c23)N[C@@H]1c1ccc(F)cc1 | 107 | -2.82 |
| O=c1cc(N2CCOCC2)oc2c(-c3ccccc3)cccc12 | 108 | -5.76 |
| c1cncc(CN2CCC(n3ncc4c(N5CCOCC5)nc(-c5ccc6[nH]ccc6c5)nc43)CC2)c1 | 104 | -4.53 |

| Compound | normalized SmoIP GFP fluorescence [1] [%] | normalized SmoIP GFP fluorescence [2] [%] |
| --- | --- | --- |
| COc1ccccc1N1CCN(CCN2C(=O)CC3(CCCC3)CC2=O)CC1 | 102 | -17.9 |
| CC[C@@H](C)Nc1cc(C(=O)N[C@H]2C[C@H]3CC[C@@H](C2)N3c2ccc(C(=O)C3CC3)cn2)c(C)cc1C(N)=O | 150 | 18 |
| Nc1ccc2ncnc(NCCc3ccc(Oc4ccccc4)cc3)c2c1 | 45.5 | 39.1 |
| CCCCOc1c(C(=O)c2c(F)cc(C)cc2F)c[nH]c2nncc1-2 | 138 | -11.7 |
| CN(C)CCOc1ccc(-c2nc(-c3ccncc3)c(-c3ccc4c(c3)CC/C4=N\O)[nH]2)cc1 | 114 | 4.48 |
| CN(C)CCC[C@@]1(c2ccc(F)cc2)OCc2cc(C#N)ccc21 [escitalopram-oxalate] | 107 | -1.12 |
| Nc1nc(N)c2nc(-c3cccc(O)c3)cnc2n1 | 108 | -4.7 |
| CC(C)C[C@H](NC(=O)[C@H]1O[C@@H]1C(=O)O)C(=O)NCCCCN=C(N)N | 129 | -3.72 |
| C=CC(=O)Nc1ccc2ncnc(Nc3cccc(Br)c3)c2c1 | 125 | -0.662 |
| CCn1c2ccccc2c2cc(Nc3ccnc(NCCCN4CCOCC4)n3)ccc21 [ehop-016] | 100 | -3.62 |
| COc1cc2ncnc(Oc3cccc(NC(=O)Nc4cc(C(C)(C)C(F)(F)F)on4)c3)c2cc1OC | 138 | -13.4 |
| Nc1ccccc1NC(=O)c1ccc(CNc2nccc(-c3cccnc3)n2)cc1 [MGCD0103(Mocetinostat)] | 214 | 9 |
| CN1C(C(=O)Nc2ccccn2)=C(O)c2sc(Cl)cc2S1(=O)=O [lornoxicam-xefo] | 129 | -4.89 |
| COc1ccc2c(Oc3ccc(NC(=O)c4c(C)n(CC(C)(C)O)n(-c5ccccc5)c4=O)nc3)ccnc2c1 | 158 | -1.11 |
| CC(C)c1nc(CN(C)C(=O)N[C@H](C(=O)N[C@@H](Cc2ccccc2)C[C@H](O)[C@H](Cc2ccccc2)NC(=O)OCc2cncs2)C(C)C)cs1 [Ritonavir] | 109 | -4.47 |
